According to PubChem BioAssay (NCATS):
Inconclusive results are not listed. Entries that show only a call come without a potency. Unmarked numbers belong to inactive results. Calls of active or inactive are those of the source. The call rests on the fitted dose curve; in most records, active means well fitted inhibition curve with a large enough effect; inconclusive means small, poorly fitted or top-dose-only effect; inactive means flat fitted curve, though single readings scatter.

Key:
HaCat [1] = assay: Cytotoxic Profiling of Annotated Libraries Using Quantitative High-Throughput Screening (AID 1296008); details: Five cell lines viability, CellTiter-Glo ATP luminescence, 48-72 h; max response: active compounds read low
Procedure, shortened: (§1)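 Cells exposed to compounds for 48 or 72 hr at 37 degrees Celsius. Viability read as ATP-coupled luminescence with CellTiter-Glo after 10 min at room temperature.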

KB-3-1 = assay: as above; details: Five cell lines viability, CellTiter-Glo ATP luminescence, 48-72 h; max response: active compounds read low
Procedure, shortened: as §1

NIH3T3 = assay: as above; details: Five cell lines viability, CellTiter-Glo ATP luminescence, 48-72 h; max response: active compounds read low
Procedure, shortened: as §1

HACAT [2] = assay: qHTS assay to identify novel small-molecules to repurpose for Merkel cell carcinoma treatment (AID 1296009); details: MCC and control cell lines, CellTiter-Glo viability, 72 h; at 44.8 µM (top of the series) unless noted
Procedure, shortened: (§2)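 Dose-response viability screen; 72 hr exposure at 37 degree celsius; CellTiter-Glo added, 10 min room temperature, luminescence read; RLUs scaled between no-cell and DMSO wells.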

MCC-13 = assay: as above; details: MCC and control cell lines, CellTiter-Glo viability, 72 h; series mostly up to 46 µM
Procedure, shortened: as §2

MCC-26 = assay: as above; details: MCC and control cell lines, CellTiter-Glo viability, 72 h; series mostly up to 46 µM
Procedure, shortened: as §2

MKL-1 = assay: as above; details: MCC and control cell lines, CellTiter-Glo viability, 72 h; series mostly up to 46 µM
Procedure, shortened: as §2

UISO = assay: as above; details: MCC and control cell lines, CellTiter-Glo viability, 72 h; series mostly up to 46 µM
Procedure, shortened: as §2

WaGa = assay: as above; details: MCC and control cell lines, CellTiter-Glo viability, 72 h; series mostly up to 46 µM
Procedure, shortened: as §2

MKL-2 = assay: as above; details: MCC and control cell lines, CellTiter-Glo viability, 72 h; series mostly up to 46 µM
Procedure, shortened: as §2
Further: nearly all actives have a fitted effect of over 60% in size.
Potency means the concentration at half of the fitted maximal effect.

SMILES | outcome (HaCat [1]) | max response (KB-3-1) | max response (NIH3T3) | outcome (HACAT [2]) | Potency (MCC-13) | Potency (MCC-26) | Potency (MKL-1) | Potency (UISO) | Potency (WaGa) | Potency (HaCat [1]) | Potency (MKL-2) | Potency (KB-3-1) | Potency (NIH3T3)
CCCCCCCCCCCC(CC1OC(=O)C1CCCCCC)OC(=O)C(CC(C)C)NC=O (stereo not drawn) | inactive | 7.07% | 0.608% | inactive | inactive | inactive | inactive | inactive | inactive | – | – | – | –
CC(C)(C)c1nc2c3cc[nH]c(=O)c3c3cc(F)ccc3c2[nH]1 | – | -11.6% | – | – | – | inactive | inactive | – | inactive | 6.62 µM (active) | inactive | – | –
O=C(CCCCCCC(=O)Nc1cccnc1)NO | – | – | – | – | 26.4 µM (active) | – | 7.43 µM (active) | 13.2 µM (active) | 2.35 µM (active) | – | 1.87 µM (active) | 14.8 µM (active) | –
O=c1c(O)c(-c2ccc(O)c(O)c2)oc2cc(O)ccc12 | inactive | – | – | inactive | inactive | inactive | inactive | – | – | – | inactive | – | –
Cc1nc(NC(=O)N2CCC[C@@H]2C(N)=O)sc1-c1ccnc(C(C)(C)C(F)(F)F)c1 | – | – | – | – | inactive | inactive | inactive | – | – | 3.32 µM (active) | – | 8.33 µM (active) | 16.6 µM (active)
